Values joined by “and” are separate entries in the source; they are usually repeats but may differ in a detail not shown here. Equal entries are not always repeated. Results filed as inconclusive are left out. Where a call stands in place of a potency, no number is given. Active and inactive are the calls of the source. Unless noted, calls come from the whole dose curve; as a rule, active = well fitted curve in the direction sought with a large enough effect; inconclusive = small, poorly fitted or top-dose-only effect, or another doubt; inactive = no such curve, though single readings can be large; an effect the other way counts as inactive or inconclusive.
What was measured:
[1] = Cell Viability - LYMP2-001 (AID 921); note: series mostly up to about 92 µM; nearly all actives have a fitted effect of over 70% in size
Method in brief: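 qHTS, 1536-well; lymphoblastoid cells, 24 hr compound, 37 C; ATP by CellTiter-Glo, 30 min RT; luminescence; Hill-fit AC50.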

[2] = MultiTox-Fluor Cytotoxicity Assay - LYMP1-002 - Dead Cells (AID 960); note: nearly all actives have a fitted effect of over 60% in size
Method in brief: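 Cells were plated, rested 5 hr, then treated with compound dilution series for 16 hr at 37 C. After adding substrate reagent and 60 min at room temperature, dead-cell protease fluorescence gave concentration-response curves fitted by the Hill equation.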

[3] = Cell Viability - LYMP2-009 (AID 968); note: series mostly up to about 92 µM; nearly all actives have a fitted effect of over 55% in size
[4] = Cell Viability - LYMP2-021 (AID 974);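 note: compound exposure lasts 24 hours at 37 °C; nearly all actives have a fitted effect of over 55% in size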
Method in brief: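 Loss of cellular ATP, measured with a luciferase-based CellTiter-Glo readout, serves as the toxicity signal in human lymphoblastoid cells treated for 24 hours at 37 C. Potency is reported as AC50 from a standard Hill model.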

[5] = Cell Viability - LYMP2-010 (AID 981); note: nearly all actives have a fitted effect of over 55% in size
Method in brief: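 Steps: seed 2500 LYMP2-010 cells per well; incubate 5 hr at 37 C; add compound; incubate 24 hr at 37 C; add CellTiter-Glo, wait 30 min at room temperature; read luminescence. Concentration-response fitted to Hill equation for AC50.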

[6] = Cell Viability - LYMP2-012 (AID 982);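 note: cellular ATP by luciferase luminescence where a drop means cytotoxicity; cells exposed to compound for one day before reading; nearly all actives have a fitted effect of over 55% in size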
[7] = Cell Viability - LYMP2-016 (AID 984); note: nearly all actives have a fitted effect of over 55% in size
Method in brief: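 Acute toxicity in a Coriell human lymphoblastoid line is scored as loss of intracellular ATP over 24 h of treatment in complete medium. CellTiter-Glo signal is fitted across concentrations with the Hill equation to give AC50.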

[8] = Cell Viability - LYMP2-024 (AID 988); note: nearly all actives have a fitted effect of over 60% in size
Method in brief: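 qHTS cytotoxicity, human lymphoblastoid line, complete medium; 24 h cpd treatment, 37 C; CellTiter-Glo ATP luminescence readout; tetraoctylammonium bromide positive control; AC50 via Hill fit.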

[9] = target: Estrogen receptor (Homo sapiens) (UniProt P03372); assay: qHTS assay for small molecule antagonists of estrogen receptor alpha signaling (AID 588513; active = well fitted curve in the direction sought with a large enough effect in the signal ratio, with a control signal flat, not every such curve was filed as active; the % refers to the signal ratio)
Estrogen receptor (Homo sapiens), sequence (P03372 whole entry, looked up): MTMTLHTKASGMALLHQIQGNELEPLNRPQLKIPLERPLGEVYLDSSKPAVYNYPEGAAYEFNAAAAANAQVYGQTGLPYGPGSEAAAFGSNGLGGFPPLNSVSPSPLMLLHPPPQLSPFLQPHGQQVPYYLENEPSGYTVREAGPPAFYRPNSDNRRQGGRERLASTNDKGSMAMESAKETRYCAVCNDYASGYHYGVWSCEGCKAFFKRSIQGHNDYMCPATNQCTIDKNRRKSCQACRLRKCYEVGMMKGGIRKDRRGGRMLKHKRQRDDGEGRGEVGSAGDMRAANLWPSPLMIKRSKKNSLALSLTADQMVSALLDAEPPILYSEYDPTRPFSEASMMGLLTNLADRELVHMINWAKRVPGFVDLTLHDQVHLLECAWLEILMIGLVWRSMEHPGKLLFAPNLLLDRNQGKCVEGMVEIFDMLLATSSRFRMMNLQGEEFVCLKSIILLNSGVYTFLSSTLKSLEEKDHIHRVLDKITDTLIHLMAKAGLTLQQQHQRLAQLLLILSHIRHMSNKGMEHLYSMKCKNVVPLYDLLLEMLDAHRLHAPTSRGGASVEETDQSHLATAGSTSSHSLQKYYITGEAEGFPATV
Method in brief: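 Cells were plated at 5000/well and incubated 4 h at 37 C. Compounds were added as 1:2 dilution series, duplicates. 17-beta-estradiol (0.5nM final) was added for 18 h before CCF4 detection.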

[10] = target: Estrogen receptor (Homo sapiens) (UniProt P03372); assay: qHTS assay for small molecule agonists of estrogen receptor alpha signaling (AID 588514; calls by dose curve; note: nearly all actives have a fitted effect of over 70% in size; note: potency is the fitted concentration of half-maximal effect)
Method in brief: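 Efficacy is expressed against 20 nM 17-beta-estradiol (100%) and DMSO basal (0%); EC50 from Hill equation. Assay: beta-lactamase reporter in ER-alpha-UAS-bla HEK 293 cells, 18 h compound incubation, CCF4 detection.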

[11] = target: Peroxisome proliferator-activated receptor delta (Homo sapiens) (UniProt Q03181); assay: qHTS assay for small molecule agonists of peroxisome proliferator-activated receptor delta signaling (AID 588534; calls by dose curve)
Peroxisome proliferator-activated receptor delta (Homo sapiens), sequence (Q03181 whole entry, looked up): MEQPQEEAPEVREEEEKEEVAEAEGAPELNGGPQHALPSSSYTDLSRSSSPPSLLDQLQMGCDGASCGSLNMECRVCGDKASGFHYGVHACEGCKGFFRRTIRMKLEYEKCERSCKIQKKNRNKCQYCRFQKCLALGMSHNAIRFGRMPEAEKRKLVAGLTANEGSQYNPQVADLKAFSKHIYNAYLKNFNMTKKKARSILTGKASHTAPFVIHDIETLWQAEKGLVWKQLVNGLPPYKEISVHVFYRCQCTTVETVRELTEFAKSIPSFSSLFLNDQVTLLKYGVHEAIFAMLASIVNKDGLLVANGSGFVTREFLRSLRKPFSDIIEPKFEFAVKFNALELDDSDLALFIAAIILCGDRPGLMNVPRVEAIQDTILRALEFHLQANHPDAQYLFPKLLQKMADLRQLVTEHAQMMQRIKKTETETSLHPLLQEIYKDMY
Method in brief: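 Agonist-mode qHTS; reporter cells, 5 hrs 37 C pre-incubation; compound titration, 18 hrs 37 C; CCF4 dye, 2 hrs RT; fluorescence read. EC50/efficacy via Hill fit.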

[12] = target: Peroxisome proliferator-activated receptor gamma (Homo sapiens) (UniProt P37231); assay: qHTS assay for small molecule agonists of peroxisome proliferator-activated receptor gamma signaling (AID 588536; active = well fitted curve in the direction sought with a large enough effect in the signal ratio, with a control signal flat, not every such curve was filed as active; the % refers to the signal ratio)
Peroxisome proliferator-activated receptor gamma (Homo sapiens), sequence (P37231 whole entry, looked up): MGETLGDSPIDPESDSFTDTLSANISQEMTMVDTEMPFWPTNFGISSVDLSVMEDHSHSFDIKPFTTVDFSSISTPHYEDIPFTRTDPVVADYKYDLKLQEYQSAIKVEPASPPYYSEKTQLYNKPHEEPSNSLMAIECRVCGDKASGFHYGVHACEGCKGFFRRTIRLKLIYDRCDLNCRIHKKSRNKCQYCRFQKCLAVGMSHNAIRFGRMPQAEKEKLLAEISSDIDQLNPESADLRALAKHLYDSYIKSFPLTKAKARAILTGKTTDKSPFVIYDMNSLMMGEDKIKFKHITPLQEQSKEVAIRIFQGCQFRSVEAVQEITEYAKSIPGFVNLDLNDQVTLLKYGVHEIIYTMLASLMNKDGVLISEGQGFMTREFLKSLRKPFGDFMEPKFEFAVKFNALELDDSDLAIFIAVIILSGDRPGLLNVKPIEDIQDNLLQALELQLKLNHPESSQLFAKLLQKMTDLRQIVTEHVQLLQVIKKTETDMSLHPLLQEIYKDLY
Method in brief: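 Cells were plated and held 6–6.5 h at 37 C, then compounds were added as a titration series. After a further 16 h, CCF4 dye was loaded for 2 h at room temperature and emission at 460/530 nm recorded.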

[13] = target: Retinoic acid receptor RXR-alpha (Homo sapiens) (UniProt P19793); assay: qHTS assay for small molecule agonists of retinoid X receptor alpha signaling (AID 588544; calls by dose curve)
Retinoic acid receptor RXR-alpha (Homo sapiens), sequence (P19793 whole entry, looked up): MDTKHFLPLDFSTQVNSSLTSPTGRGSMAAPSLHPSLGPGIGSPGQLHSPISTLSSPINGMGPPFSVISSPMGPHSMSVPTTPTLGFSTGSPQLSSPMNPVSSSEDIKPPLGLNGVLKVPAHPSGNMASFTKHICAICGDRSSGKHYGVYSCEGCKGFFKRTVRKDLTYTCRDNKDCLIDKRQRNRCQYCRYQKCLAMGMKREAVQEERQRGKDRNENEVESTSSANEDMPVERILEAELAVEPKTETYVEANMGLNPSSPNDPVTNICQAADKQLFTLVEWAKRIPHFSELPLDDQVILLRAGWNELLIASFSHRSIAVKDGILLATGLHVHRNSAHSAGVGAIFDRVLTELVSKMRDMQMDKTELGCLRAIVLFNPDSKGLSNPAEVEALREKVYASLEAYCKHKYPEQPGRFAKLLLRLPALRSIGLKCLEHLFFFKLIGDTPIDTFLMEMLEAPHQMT

[14] = target: Thyroid hormone receptor beta (Homo sapiens) (UniProt P10828); assay: qHTS assay for small molecule agonists of thyroid hormone receptor beta signaling (AID 588545; calls by dose curve)
Thyroid hormone receptor beta (Homo sapiens), sequence (P10828 whole entry, looked up): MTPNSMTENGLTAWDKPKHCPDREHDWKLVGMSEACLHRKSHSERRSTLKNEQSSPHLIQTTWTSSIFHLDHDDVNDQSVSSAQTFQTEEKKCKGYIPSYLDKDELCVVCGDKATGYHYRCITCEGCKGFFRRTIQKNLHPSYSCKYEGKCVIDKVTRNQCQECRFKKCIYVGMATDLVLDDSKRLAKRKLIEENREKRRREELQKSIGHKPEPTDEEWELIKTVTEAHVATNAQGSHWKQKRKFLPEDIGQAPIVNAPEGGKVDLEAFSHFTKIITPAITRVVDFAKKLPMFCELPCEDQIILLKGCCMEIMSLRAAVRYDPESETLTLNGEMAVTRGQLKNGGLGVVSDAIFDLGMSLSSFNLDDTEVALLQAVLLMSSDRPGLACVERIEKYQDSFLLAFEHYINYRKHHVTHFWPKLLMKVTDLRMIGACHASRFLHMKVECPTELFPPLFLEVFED
Method in brief: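 Cells (2500/well) were seeded, incubated 4 hrs at 37 C, dosed with a compound series, incubated 18 hrs, loaded with CCF4 dye for 2 hrs at RT, then read for fluorescence. Data were scaled between DMSO (0%) and 10 nM T3 (100%).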

[15] = qHTS assay for small molecule antagonists of retinoid X receptor alpha signaling (AID 588546); conditions: HEK293T RXRa-UAS-bla, beta-lactamase ratio, antagonist mode; measured here: W530 green channel, cytotoxicity proxy;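 note: cells stimulated with 9-cis-retinoic acid as agonist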
Method in brief: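 Beta-lactamase reporter inhibition, read as CCF4 fluorescence ratio (ex 405, em 460/530 nm) after 2 h at RT. HEK293T UAS-bla cells, 2500/well, were stimulated with 9-cis-RA at 500 or 100 nM final alongside test compound for 18 h at 37 C.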

[16] = target: Thyroid hormone receptor beta (Homo sapiens) (UniProt P10828); assay: qHTS assay for small molecule antagonists of thyroid hormone receptor beta signaling (AID 588547; active = well fitted inhibition curve with a large enough effect in the signal ratio, with a control signal flat, not every such curve was filed as active; the % refers to the signal ratio;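 note: cells stimulated with 0.4 nM T3 agonist during compound exposure; series mostly up to about 77 µM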); conditions: TR-UAS-bla HEK293, beta-lactamase ratio, antagonist mode, 18 h
Method in brief: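 TR-UAS-bla GripTite HEK293 cells in 2% charcoal/dextran FBS medium were preincubated 4 h at 37 C, given compound (0.59 nM to 92 uM) plus 0.4 nM T3 (final) for 18 h, then CCF4 for 2 h at RT; Hill fit gave IC50.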

[17] = target: Tumor necrosis factor (Homo sapiens) (UniProt P01375); assay: qHTS assay to identify small molecules that stimulate Tumor Necrosis Factor-alpha (TNF-alpha) secretion (AID 651757; active = well fitted curve in the direction sought with a large enough effect in the signal ratio; the % refers to the signal ratio)
Tumor necrosis factor (Homo sapiens), sequence (P01375 whole entry, looked up): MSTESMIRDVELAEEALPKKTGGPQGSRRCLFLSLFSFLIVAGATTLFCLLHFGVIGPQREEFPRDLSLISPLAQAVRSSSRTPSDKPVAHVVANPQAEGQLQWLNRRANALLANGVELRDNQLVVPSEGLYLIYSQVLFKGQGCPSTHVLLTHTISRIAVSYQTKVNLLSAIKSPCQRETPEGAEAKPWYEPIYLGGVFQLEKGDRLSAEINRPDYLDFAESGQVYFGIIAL
Method in brief: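 Human monocytic THP-1 cells are plated, treated with compound and held at 37 C for 17 hrs. Labeled anti-TNF-alpha antibody mixture is then added; after 3 hr at room temperature, TR-FRET signal reports secreted TNF-alpha.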

[18] = qHTS assay for environmental chemicals that activate the Aryl hydrocarbon Receptor (AhR) signaling pathway (AID 651777); conditions: 1A2-DRE human hepatoma cells, luciferase, 24 h; activation: stronger effect = higher value; note: nearly all actives have a fitted effect of over 15% in size
Method in brief: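 Human hepatoma 1A2-DRE cells stably carrying a DRE/CYP1A2 promoter–luciferase reporter, 1,200 cells/well, exposed to compound 24 hr at 37 C. Luciferase read by One-Glo luminescence after 30 min at room temperature; increased signal marks AhR activation.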

[19] = target: Nuclear receptor ROR-gamma (Homo sapiens) (UniProt P51449); assay: qHTS assay for small molecule antagonists of the retinoid-related orphan receptor gamma (ROR-gamma) signaling pathway (AID 651802);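 note: CHO cells with doxycycline-induced ROR-gamma expression; series mostly up to about 92 µM; nearly all actives have a fitted effect of over 60% in size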
Nuclear receptor ROR-gamma (Homo sapiens), sequence (P51449 whole entry, looked up): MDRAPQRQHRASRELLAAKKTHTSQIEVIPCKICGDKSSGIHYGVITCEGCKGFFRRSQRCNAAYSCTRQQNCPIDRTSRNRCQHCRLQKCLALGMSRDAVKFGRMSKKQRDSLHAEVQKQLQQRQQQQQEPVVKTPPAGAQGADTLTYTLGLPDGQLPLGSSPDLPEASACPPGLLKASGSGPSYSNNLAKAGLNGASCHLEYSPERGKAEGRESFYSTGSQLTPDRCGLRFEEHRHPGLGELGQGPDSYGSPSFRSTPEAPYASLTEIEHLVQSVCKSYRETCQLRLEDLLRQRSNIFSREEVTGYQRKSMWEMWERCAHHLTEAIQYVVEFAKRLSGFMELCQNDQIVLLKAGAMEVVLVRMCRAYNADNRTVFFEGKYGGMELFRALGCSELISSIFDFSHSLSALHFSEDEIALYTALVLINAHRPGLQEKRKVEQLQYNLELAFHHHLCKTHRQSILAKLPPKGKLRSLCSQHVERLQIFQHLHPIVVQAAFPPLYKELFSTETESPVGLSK
Method in brief: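 Steps: cells dispensed; compound or DMSO transferred by pin tool; doxycycline added to induce the ROR response element-driven luciferase; plates held 16hr at 37C; ONE-Glo added and luminescence measured.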

[20] = qHTS assay for small molecule antagonists of the retinoid-related orphan receptor gamma (ROR-gamma) signaling pathway - cell viability counter screen (AID 720652; active = well fitted curve in the direction sought with a large enough effect in the repeat runs; an effect the other way counts as inactive or inconclusive;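 note: CHO reporter cells with doxycycline-induced ROR-gamma expression; series mostly up to about 92 µM; compound exposure lasted 16 hr before ATP read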)
Method in brief: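 Steps: seed CHO cells bearing TET-inducible ROR and ROR response element-luciferase; rest 5 hr at 37 C; add compound, then doxycycline; incubate 16 hr; add CellTiter-Glo and read luminescence as ATP-based viability.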

| Compound | Potency [1] | Potency [2] | Potency [3] | Potency [4] | Potency [5] | Potency [6] | Potency [7] | Potency [8] | Potency [9] | Potency [10] | outcome [11] | outcome [12] | Potency [13] | outcome [14] | max response [15] | activity change % (negative = inhibition) [16] | outcome [17] | activation [18] | Potency [19] | Potency [20] |
| --- | --- | --- | --- | --- | --- | --- | --- | --- | --- | --- | --- | --- | --- | --- | --- | --- | --- | --- | --- | --- |
| CC(O)CCl (stereo unspecified) | inactive | inactive | inactive | inactive | inactive | inactive | inactive | inactive | inactive | inactive | inactive | inactive | inactive | inactive | -12.9% and -6.32% | -4.17% (inactive) | inactive | 0.217% (inactive) and 1.37% (inactive) | inactive | inactive |
| CCOc1ccc(N)cc1 | inactive | inactive | inactive | inactive | inactive | inactive | inactive | inactive | inactive | inactive | inactive | – | inactive | inactive | -4.66% | -6.64% (inactive) | inactive | 1.6% (inactive) | inactive | inactive |
| CCCCCCCC(=O)Cl | inactive | inactive | inactive | inactive | inactive | inactive | inactive | inactive | inactive | inactive | inactive | inactive | inactive | inactive | -7.27% | 11.9% (inactive) | inactive | -0.601% (inactive) | inactive | inactive |
| O=C=NC1CCCCC1 | inactive | inactive | inactive | inactive | inactive | inactive | inactive | inactive | inactive | inactive | inactive | inactive | inactive | inactive | -7.8% and -5.15% | -8.25% (inactive) and 2.05% (inactive) | inactive | 2.61% (inactive) and 5.17% (inactive) | inactive | inactive |
| CC(C)(c1ccccc1)c1ccc(O)cc1 | inactive | inactive | inactive | inactive | inactive | inactive | inactive | inactive | inactive | 1.78 µM (active) and 3.16 µM (active) | inactive | inactive | inactive | inactive | -11.5% | -5.71% (inactive) and 17.9% (inactive) | inactive | 0.0169% (inactive) and 0.603% (inactive) | inactive | inactive |
| OCC1CO1 (stereo unspecified) | inactive | inactive | inactive | inactive | inactive | inactive | inactive | inactive | inactive | inactive | inactive | inactive | inactive | inactive | 2.41% and -5.17% | -4.57% (inactive) and 15.9% (inactive) | inactive | -0.664% (inactive) and -1.74% (inactive) | inactive | – |
| NC(=S)Nc1ccccc1 | inactive | inactive | inactive | inactive | inactive | inactive | inactive | inactive | inactive | inactive | inactive | inactive | inactive | inactive | -15.9% and -3.13% and -6.62% | -7.36% (inactive) and -1.01% (inactive) and 3.6% (inactive) | inactive | 0.646% (inactive) and -0.436% (inactive) and 0.133% (inactive) | inactive | inactive |
| c1nc[nH]n1 | inactive | inactive | inactive | inactive | inactive | inactive | inactive | inactive | inactive | inactive | inactive | inactive | inactive | – | 6.06% | – | inactive | -0.221% (inactive) | inactive | inactive |
